Source: PubChem BioAssay AID2320 (National Center for Advancing Translational Sciences (NCATS), 2010)
Records with an inconclusive call do not appear. Entries that show only a call come without a potency. Activity calls are given as the source filed them. Calls follow the shape of the full dose curve.

Assay: A qHTS for Small Molecule Inhibitors of Shiga Toxin (Confirmatory); also: nearly all actives have a fitted effect of over 75% in size
Settings: Cell-based Shiga toxin protection reporter assay; series mostly up to 38.3 µM
Potency is read from the fitted curve at half-maximal effect.

| Structure (SMILES) | Potency |
| --- | --- |
| CC1(C)Cc2c(cnn2-c2ccccc2)C(NC(=O)CCN2CCCCO2)C1 (stereo not drawn) | inactive |
| Cc1nnc(NC(=O)C2COc3ccccc3O2)s1 (stereo not drawn) | 14.2 µM (active) |
| CCOC(=O)c1[nH]c2ccc(OC)cc2c1NC(=O)C(C)N1CCC2(CC1)OCCO2 (stereo not drawn) | inactive |
| NS(=O)(=O)c1cc(C(=O)NCC2CCCCC2)ccc1Cl | inactive |
| Cc1cc(C(=O)COC(=O)C2CC2)c(C)n1-c1ccc(F)cc1 | 4 µM (active) |
| Cc1cc(Cl)ccc1NC(=O)CN1CCC(C(O)(c2ccccc2)c2ccccc2)CC1 | inactive |
| CCN(CC)CC(=O)Nc1ccc(-c2nc3cc(NC(=O)CN(CC)CC)ccc3o2)cc1 | inactive |
| Cc1cnc(NC(=O)c2ccc(-c3nc4ccccc4s3)o2)s1 | 17.9 µM (active) |
| COCCCNC(=O)NC(=O)c1ccccc1 | inactive |
| CS(=O)(=O)N(CC(=O)Nc1ccccc1Sc1ccccc1)C1CCCCC1 | inactive |
| NC(=O)C1CCN(C(=O)C2c3ccccc3C(=O)N3CCc4ccccc4C23)CC1 (stereo not drawn) | inactive |
| Cc1cc(C)nc(SCC(=O)Nc2cc(C)on2)n1 | inactive |
| Cc1cccc(NC(=O)CCN2C(=O)c3ccccc3S2(=O)=O)c1C | 20 µM (active) |
| Cc1ccc(C)n1-c1ccc(NC(=O)c2ccccc2)cc1 | 15.9 µM (active) |
| CCCn1nnc(NC(=O)COc2ccc(C3CCCCC3)cc2)n1 | 0.0252 µM (active) |
| CN(C)S(=O)(=O)c1ccc(C(=O)Nc2ccc(CN3CCCC3)cc2)cc1 | 0.0283 µM (active) |
| Cc1nnc(N2C(=O)C(=O)/C(=C(/O)c3ccc4c(c3)OCCO4)C2c2ccc([N+](=O)[O-])cc2)s1 (stereo not drawn) | inactive |
| CC(=O)c1cccc(N2C(=O)C3C4CCC(C4=C(C)C)C3C2=O)c1 (stereo not drawn) | inactive |
| CCOC(=O)N1CCN(S(=O)(=O)c2ccc(C(=O)NNc3nc4c(C)cc(C)cc4s3)cc2)CC1 | 0.04 µM (active) |

| Structure (SMILES) | Potency |
| --- | --- |
| CC(=O)c1ccc(-c2cccc([C@H]3[C@@H]4C=CC[C@@H](C)[C@@H]4C(=O)N3Cc3ccccc3)c2)cc1 | inactive |
| COc1ccc(C/C(O)=C(\C#N)c2nc3ccccc3s2)cc1 | inactive |
| O=C(Cc1c(F)cccc1Cl)c1ccc(O)cc1O | inactive |
| COc1ccccc1C(=O)CSc1nccn1C | 28.3 µM (active) |
| CCn1c(SCC(=O)NCc2ccco2)nc2c1c(=O)n(C)c(=O)n2C | inactive |
| NC(=O)[C@@H]1CCCN1C(=O)c1ccc2nc(Cc3cccc(Cl)c3)oc2c1 | inactive |
| COc1ccc(C(=O)CC(=O)C(=O)Nc2ccc(C)cc2Cl)cc1 | inactive |
| CCC(=O)N1CCN(c2ccccc2NC(=O)c2ccc([N+](=O)[O-])o2)CC1 | 4 µM (active) |
| CCc1ccccc1NC(=O)Cn1nnc(-c2cccs2)n1 | inactive |
| CN1CCN(C(=O)CN(C)S(=O)(=O)c2ccc(F)cc2)CC1 | inactive |
| COc1ccc(N(CCC#N)S(=O)(=O)c2ccc(Cl)cc2)cc1 | inactive |
| CCn1cc(C(=O)NCc2ccccc2Cl)cn1 | inactive |
| COc1cc(/C=C2/C(=O)c3cccc([N+](=O)[O-])c3C2=O)c(Br)cc1O | 22.5 µM (active) |
| CC(=O)Nc1ccc(N2N=C(C)C(N=Nc3ccccc3)C2=O)cc1 (stereo not drawn) | 11.3 µM (active) |
| CC(=O)c1ccc2noc(-c3ccc(F)cc3)c2c1 | 11.3 µM (active) |
| COc1ccccc1NC(=O)CSc1nnc(-c2ccco2)n1Cc1ccco1 | inactive |
| O=C(Cc1cccs1)Nc1ccc(-c2nnc(-c3ccco3)o2)cc1 | 4 µM (active) |
| CCCCC1(C)Nc2ccccc2-c2nc3ccccc3n21 (stereo not drawn) | 12.6 µM (active) |
| Cc1nn(-c2ccc(Cl)cc2)c(N)c1C(O)(CSc1nccn1C)C(F)(F)F (stereo not drawn) | inactive |
